Measured values: ChEMBL document CHEMBL3988442, “University of Dundee, Small-Polar-MMV Screening Library” (2021)
Out of some 48,000 compounds screened, about 13,000 (27%) showed an effect of 50% or more. The list shows a part of the results.

System: Wolbachia pipientis
Test: Anti-Wolbachia Cell-Based Screen
Type: functional
Parameters: scale not given: in the data most compounds retested in dose-response had high values
Conditions: 5 µM

Structure (SMILES) | Percent Effect
CC(C)CC1(C(=O)NCCc2nncn2C2CC2)CCC1 | -4.64%
CSc1ccc(C(C)NC(=O)c2cc(C)on2)cc1 (centres undefined) | -17.95%
CC(c1ccc(F)c(F)c1)N1CCN(Cc2nccn2C)CC1 (centres undefined) | -0.152%
CC(C)NC(=O)COc1cccc(-c2nc(C(C)C)no2)c1 | 105.1%
CCOCCN1CCN(Cc2nc(C3CC3)no2)CC1CC (centres undefined) | -17.64%
N#CCCN(CCC#N)C(=O)c1ccc(COc2ccccc2C#N)o1 | -1.523%
O=C(NC1CCCC1)N1CCCC(c2nccn2Cc2ccncc2)C1 (centres undefined) | -3.815%
Cc1cc(S(C)(=O)=O)c(C)c(S(=O)(=O)NC2CCCC2)c1 | 3.251%
Cc1nccn1CCC1CCCCN1Cc1ccc2c(c1)OCCO2 (centres undefined) | 18.54%
Cc1ccc(OCC(C)NS(=O)(=O)N(C)C)cc1 (centres undefined) | -6.618%
O=C(NC1CC1)[C@@H]1CCO[C@@H]2CCN(CC3CCC3)C[C@@H]21.O=C(O)C(F)(F)F | 20.69%
Cc1noc(C2CCCN(C(=O)c3cccc(Cl)c3)C2)n1 (centres undefined) | -10.95%
CN(C)C(=O)C1CN(c2ccncn2)CCN(C2CCOCC2)C1 (centres undefined) | 126.1%
CCCn1[nH]cc/c1=N\C(=O)CN1CCn2c(nnc2C2CC2)C1 | -10.08%
CN(C)CCNCC1CCOC(C)(C)C1 (centres undefined) | 114.8%
Cc1cc(CNC(=O)CCc2c(C)nc3cc(O)nn3c2C)no1 | 92.65%
CCn1ccnc1C1CCN(C(=O)Nc2ccc(OC)cc2)CC1 | -6.796%
COCCN1C[C@@H]2CN(C(=O)CC3CC3)C[C@@H]2C1=O | 3.353%
O=C(NCCO)NCC(c1ccccc1)N1CCc2sccc2C1 (centres undefined) | 12.78%
Cc1nnc([C@@H]2C[C@H]3CN(C(=O)c4c(C)noc4C)C[C@H]3O2)[nH]1.O=C(O)C(F)(F)F | -14.34%
O=C1CC(NS(=O)(=O)N2CCOCC2)CN1CCc1ccccc1 (centres undefined) | 3.785%
NC(=O)NC(=O)Cn1ccc2sccc2c1=O | -7.139%
CNCC(=O)Nc1cccc(-c2cnc(NCCO)nc2)c1 | 140.4%
O=C(CCNC(=O)C1=Cc2ccccc2OC1)Nc1cccnc1 | -5.743%
COC(=O)C(c1cc(F)ccc1F)N(C)C(=O)c1cnc(C)cn1 (centres undefined) | 103%

Structure (SMILES) | Percent Effect
O=C(Nc1cccc2c1CCCC2)c1cccnc1N1CCCNCC1 | 136.8%
CC(=O)N(Cc1noc(C)n1)C1CCN(Cc2cc(C)on2)C1 (centres undefined) | 0.668%
COCCN1CCC2(CCC1=O)CN(c1ccnc(SC)n1)CCN2C (centres undefined) | 3.783%
Cc1noc(C2CCCN(C(=O)c3ccc(F)cc3F)C2)n1 (centres undefined) | -2.652%
Cc1nc(-c2ccc(C(=O)O)cc2)cc(C2CCN(C(C)C)C2)n1 (centres undefined) | -2.545%
O=C(NCCc1nc2ccccc2s1)c1coc(CN2CCOCC2)c1 | -17.38%
CCN1C(=O)[C@H]2CN(CC(C)C)C[C@H]2C12CCN(S(C)(=O)=O)CC2.O=C(O)C(F)(F)F | 7.177%
COCC(C)N(C)C(=O)CCc1c(C)nc2c(C#N)cnn2c1C (centres undefined) | -1.234%
Cc1ccc(C(F)(F)F)cc1C(=O)N[C@H]1CN(CCO)C[C@@H]1C1CC1 | 7.552%
Cc1ocnc1CNC(=O)Nc1ccc(N2CCOC(C)C2)cc1 (centres undefined) | 105.8%
Cc1ccccc1CNC(=O)CNc1ccc(OC2CCOC2)cc1 (centres undefined) | 97.09%
Cc1cc(C)n(C2CCCN(C(=O)c3ccn(C)c(=O)c3)C2)n1 (centres undefined) | -8.273%
CCC(=O)Nc1cccc(OCC(=O)N(C)Cc2nc(C)c[nH]2)c1 | -12.77%
CC(C)Nc1cc(N2CCCC3(CN(C)C(=O)O3)C2)ncn1 (centres undefined) | -4.728%
COc1ccc(OCc2cc(C(=O)N3CCC(O)CC3)n[nH]2)c(Cl)c1 | 8.523%
Cc1cnc(C(=O)N2CCC(C(=O)c3cc(F)ccc3F)CC2)cn1 | 134%
O=C(C1CCOCC1)N1CCO[C@H]2[C@H](Oc3ccccn3)CC[C@@H]21.O=C(O)C(F)(F)F | -40.04%
Cc1occc1C(=O)N1CCC2(CCCN(CC3CC3)C2=O)C1 (centres undefined) | -3.086%
CCc1nc(CCNS(=O)(=O)c2cccc(C(=O)N(C)CC)c2)cs1 | 4.281%
CCc1ccsc1C(=O)N1CCN(CC(C)O)CC1 (centres undefined) | 130.8%
Cc1nc(NCc2noc(C3CCCO3)n2)c2ccsc2n1 (centres undefined) | 190.8%
CN1CCN(Cc2noc(CC3CCc4ccccc43)n2)CC1 (centres undefined) | 3.539%
COC(=O)c1ccc(N2CCC(N(C)c3ccccc3)CC2)nn1 | -3.944%
COc1ccc(F)c(-c2cc(C(=O)NC3CC3)ccn2)c1 | -1.956%
O=C(C1CCOC1)N1CCC2(CC1)CN(c1ncccn1)CCO2.O=C(O)C(F)(F)F (centres undefined) | -29.34%

Structure (SMILES) | Percent Effect
CNC(=O)c1[nH]nc2c1CN(c1cc(C3CCCNC3)nc(C)n1)CC2 (centres undefined) | -2.336%
O=C(NCc1nc(C2CC2)no1)N1CCOC(c2ccccc2)C1 (centres undefined) | -16.91%
CCOc1ncccc1CNC(=O)Nc1ccc(OC)c(OC)c1 | 124%
N#Cc1cc(F)ccc1NCc1ccc(Cn2cncn2)cc1 | 1.669%
Cc1cc(C)c(CNC(=O)NCC(c2ccccc2)N(C)C)c(=O)[nH]1 (centres undefined) | 1.646%
O=C(C[S+]([O-])Cc1csc(C2CCCC2)n1)Nc1ccccc1 (centres undefined) | 0.09199%
Cc1nc2n(n1)CC(Nc1ncnc3c1CCC3)CC2 (centres undefined) | 2.355%
O=C(O)c1cccc(N2CCC(Oc3cccc(F)c3)CC2)n1 | 3.827%
CC(C)CNC(=O)c1cc(C2CC2)nc2c1c(C1CCCN1)nn2C (centres undefined) | 129.8%
O=C(NCC(O)c1cccc(F)c1)c1sccc1OC(F)F (centres undefined) | 13.48%
COc1c(CNC2CCOc3c(Cl)cccc32)c(C)nn1C.Cl (centres undefined) | -20.37%
COCCNc1ccc(CC2CCCN(Cc3c[nH]cn3)C2)nn1 (centres undefined) | 98.89%
NS(=O)(=O)N1CCc2ccc(NC(=O)CCc3ccncc3)cc21 | -8.791%
Cc1cnn(C2CCCN(C(=O)c3c(C)oc(C)c3C)C2)c1 (centres undefined) | 2.216%
Cc1cnn(CC2CCCN2C(=O)CCc2ccco2)c1 (centres undefined) | 108.9%
COc1ccc(C(=O)N2CC(=O)N(CC3CC3)CC(O)C2)cc1 (centres undefined) | 115.7%
COc1ncccc1C(=O)N1CCCC(c2cc(C)[nH]n2)C1 (centres undefined) | -2.172%
Cc1cccc(Nc2nccnc2C2CCCN2CC(N)=O)n1 (centres undefined) | 127.5%
CCCc1nnnn1CC(=O)NCc1cccc(C)c1 | 98.23%
CN(CC(=O)N1CCCC1c1noc(C2CC2)n1)Cc1ccccc1 (centres undefined) | 125%
COc1ccc(OC)c(-c2csc(-c3cccc(C(=O)O)c3)n2)c1 | -14.75%
Nc1nc2c(c(NCc3ccc(C(=O)N4CCCC4)cc3)n1)CCCC2 | -8.867%
Clc1ccc(OCCc2cc(C3CCN(c4ncccn4)C3)n[nH]2)cc1 (centres undefined) | 119.6%
CC(C)c1noc(CCCC(=O)NC(C)c2nnc3n2CCC3)n1 (centres undefined) | -3.557%
O=C(CCc1ccc2c(c1)OCO2)N1CCCC(n2cccn2)C1 (centres undefined) | -13.74%

Structure (SMILES) | Percent Effect
Cc1ccc(C(=O)NCCN2CCOCC2)cc1N(C)S(C)(=O)=O | -26.4%
Cc1cc(C)c2cc(CNCc3ccccc3)c3nn(C)c(=O)n3c2c1 | -7.626%
c1cncc(COCC2CN(Cc3ccncc3)Cc3ccnn3C2)c1 (centres undefined) | -8.453%
CCOCC1CN(C(=O)N2CCCC2)Cc2cnn(C)c21 (centres undefined) | 85.37%
O=C(Nc1ccccc1)c1ccc(NCc2ccccc2CO)nn1 | -18.51%
Cc1nc(-c2cncnc2C2CCCNC2)no1.Cl.Cl (centres undefined) | 112.4%
Cc1ccsc1CN(Cc1cccnc1)C1CC(C)(C)NC(C)(C)C1.O=C(O)CC(O)(CC(=O)O)C(=O)O | 106.7%
CCCc1nc(C)cc(NC(C)Cc2cnccn2)n1 (centres undefined) | 10.99%
CC(C)NC(=O)N1CC[C@H]2N(C)CC[C@@]2(C(=O)Nc2cccnc2)CC1 | 104%
CCn1cc(CN(C)S(=O)(=O)N2CCCC2c2ccco2)cn1 (centres undefined) | -4.974%
COC1CCN(C(=O)c2ccc3ncsc3c2)CC1 | 13.06%
COC(=O)N1CCc2ccc(NC(=O)c3cn(C)nn3)cc2C1 | 2.493%
CCOC(=O)c1ccccc1NC(=O)CN(C)Cc1ccccc1Cl.O=C(O)C(=O)O | 16.66%
CC(=O)N1CCC(c2nc3ccc(-c4cccc(F)c4)cn3n2)CC1 | 114.3%
N#Cc1ccsc1N1CCC(Sc2ccncc2)C1=O (centres undefined) | 81.54%
O=C(O)c1csc(S(=O)(=O)N2CCN(Cc3c(F)cccc3Cl)CC2)c1 | 1.307%
C/C=C(\C)CN(CCN1CCOCC1)Cc1ccco1 | 118.7%
Cc1nnc(NC(=O)NCc2ccc(N3CCN(C)CC3)nc2)s1 | 5.046%
CC(C)(O)CCc1ccc(C(=O)N2CCN(CCS(C)(=O)=O)CC2)cc1 | -13.16%
CS(=O)(=O)NCCC(=O)Nc1ccccc1N1CCc2ccccc21 | 4.986%
Cc1ccc(CC(=O)NCCCNS(C)(=O)=O)cc1 | 4.317%
Cc1n[nH]c(C)c1-c1cc(-c2ccc[nH]2)nc(N)c1C#N | 119.5%
CCN(CCNCc1ccc(C#N)cc1)C1CC1 | -16.49%
O=C1CCC2(CCCN(C(=O)c3cccnc3)CC2)N1 (centres undefined) | -2.669%
